According to PubChem BioAssay (NCI):
Compounds without any hit were thinned out: in the full panel of roughly 83,000, 20% have a hit.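 Plates (96-well) were seeded with cells, treated with compound at one concentration, and incubated for 48 hours before percent growth was determined.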 Unmarked numbers belong to inactive results. Activity calls are given as the source filed them. How the source made its calls: active means growth percent below 10; inactive means the rest.

What was measured:
Test in all cases: NCI-60 one-dose screen, 48 h (100 = growth as untreated, 0 = no growth, -100 = all killed)
Settings in all cases: 10 µM unless noted
[1] = system: T-47D breast
[2] = system: MDA-MB-435 melanoma
[3] = system: SW-620 colon
[4] = system: MCF7 breast
[5] = system: HCT-116 colon
[6] = system: HCC-2998 colon
[7] = system: KM12 colon
[8] = system: BT-549 breast

Row | SMILES | growth [1] | growth [2] | growth [3] | growth [4] | growth [5] | growth [6] | growth [7] | growth [8] [%]
1 | CC(C)Sc1nc(-c2ccccc2)c(C#N)c(N2CCOCC2)n1 | 68.5% | 88% | 74.2% | 72.8% | 43.5% | 69.5% | 88.3% | 
2 | CN(C)S(=O)(=O)c1ccc(-c2nc(C(Cl)Cl)nc3cc(-c4ccc(F)cc4)nn23)cc1 | 38% | 6.53% (active) | 4.42% (active) | 15% | -0.738% (active) | 8.78% (active) | 7.53% (active) | 
3 | Clc1ccc2[nH]cc(-c3nn4cc(-c5cccnc5)nc4s3)c2c1 | 71.5% | 101% | 104% | 72.3% | 99.8% |  | 98% | 110
4 | CN(C)CC(=O)Nc1nc(-c2cccc(NS(=O)(=O)c3cccc4c(N(C)C)cccc34)c2)cs1 | 56.9% | 99% | 105% | 68.3% | 80.1% | 85.8% | 94.1% | 
5 | CNC(=O)c1cc(N2CCc3cc(NC(=O)Nc4ccc(N5CCN(C)CC5)c(C(F)(F)F)c4)ccc32)ccn1 | 81.4% | 82.3% | 3.68% (active) | -2.1% (active) | -47.2% (active) |  | 29.5% | 84.9
6 | CN(C)S(=O)(=O)c1ccc(-c2nc(C(Cl)Cl)nc3cc(-c4ccccc4)nn23)cc1 | 89.5% | 81.6% | 49.6% | 72% | 72.3% | 100% | 74% | 
7 | O=C(/C=C/c1cccc(Br)c1)c1cccc(OCCCCOc2cccc(C(=O)/C=C/c3cccc(Br)c3)c2)c1 | 104% | 105% | 98.3% | 89.5% | 87% | 118% | 98.7% | 
8 | Cc1ccc2c(n1)C(=O)C(Cl)=C(Nc1ccc(C)c(C)c1)C2=O | 3.29% (active) | -82.6% (active) | 33.5% | -60.5% (active) | 12.2% | 57.6% | 51.9% | 
9 | CCCC[n+]1ccc(SCC(=O)n2ccc3ccccc32)c2ccccc21 | 73.3% | 101% | 102% | 83% | 93.1% |  | 92.5% | 
10 | O=C(CSc1cc[n+](CCCCO)c2ccccc12)n1ccc2ccccc21 | 96.6% | 107% | 99% | 94.6% | 99.6% | 113% | 96.9% | 
11 | CNC(=O)c1cc(N2CCc3cc(NC(=O)Nc4ccc(N5CCOCC5)c(C(F)(F)F)c4)ccc32)ccn1 | 28.1% | 41.5% | 34.6% | 12.4% | 2.52% (active) |  | 11.1% | 
12 | CC(=C(c1ccc(OCCN(C)C)cc1)c1ccc(OCCN(C)C)cc1)c1ccc(Cl)cc1 | -53.7% (active) | -82.8% (active) | -71.5% (active) | -77.6% (active) | -65.1% (active) | -87.7% (active) | -65.2% (active) | 
13 | N#Cc1nc(-c2ccccc2)oc1N1CCC(C2(C(F)(F)F)N=N2)CC1 | 95.6% | 101% | 98.8% | 89.1% | 104% | 107% | 96.2% | 
14 | C#CCOc1ccccc1C(OC(=O)c1ccccc1)C(=O)NC(C)(C)C(C)(C)C (centres undefined) | 73.5% | 96.2% | 96.9% | 79.9% | 60.5% | 96.1% | 92.7% | 
15 | Brc1ccc(-c2cc(-c3ccc4c(c3)OC=CO4)n[nH]2)s1 | 48.5% | 15.3% | 79.1% | 20.7% | 91.5% | 84.5% | 58.6% | 
16 | CCOC(=O)c1ccc(NC2=C(Cl)C(=O)c3nc(C)ccc3C2=O)cc1 | -0.935% (active) | 21.6% | -19.6% (active) | -14.5% (active) | 7.29% (active) |  | 50.8% | 
17 | CC1=C(C)C(=O)C(Nc2cccc(C(F)(F)F)c2)=C(Br)C1=O | 17.6% | 103% | 48.7% | 52.3% | 20% | 108% | 90.7% | 

Row | SMILES | growth [1] | growth [2] | growth [3] | growth [4] | growth [5] | growth [6] | growth [7] | growth [8] [%]
18 | NC1[C@H]2CN(c3cnc(C(=O)Nc4cc(F)cc5cccnc45)cn3)C[C@@H]12 (some centres undefined) | 32.4% | 90% | 47.6% | 6.12% (active) | 10.7% | 84.3% | 87.4% | 
19 | CCOC(=O)c1c(N)c(C#N)cn1Cc1ccc(Cl)cc1Cl | 78.3% | -7.54% (active) | 44.9% | 59.2% | 64% | 73% | 60.1% | 
20 | O=C(/C=C/c1csc(Br)n1)NO | 8.14% (active) | 5.36% (active) | 10.2% | 24.6% | 5.92% (active) | 29.2% | 34.9% | 
21 | COc1cc(-c2nc(-c3ccccc3)[nH]c2-c2ccnc(NCCCNS(=O)(=O)c3cccc(F)c3)n2)ccc1F | 66.5% | 82% | 106% | 83.1% | 75.1% | 142% | 85.8% | 
22 | CN1CCN(c2ccc(Nc3nc(NCCCNS(=O)(=O)c4ccc(F)cc4)c4sccc4n3)cc2)CC1 | 29.8% | 47.3% | 70.1% | 31.2% | 20.8% | 74.3% | 65.3% | 
23 | Clc1ccc2[nH]cc(-c3cncn3CCc3ccc4c(c3)OCO4)c2c1 | 37.8% | 71.3% | 79.5% | 63% | 63.2% | 89.9% | 74.6% | 
24 | Cc1ccc(C(=O)Nc2ccc(CNCCN3CCOCC3)c(C(F)(F)F)c2)cc1C#Cc1cnc2cccnn12 | 4.34% (active) | -28% (active) | 14.1% | 6.79% (active) | 2.51% (active) | 6.09% (active) | 1.77% (active) | 
25 | CC(=C(c1ccc(OCCCN(C)C)cc1)c1ccc(OCCCN(C)C)cc1)c1ccc(Cl)cc1 | 74.9% | 89.3% | 87.8% | 37.9% | 64.6% | 81.7% | 84.2% | 
26 | CCN(CC)CCOc1ccc(C(=C(C)Cc2ccc(OC)cc2)c2ccc(OCCN(CC)CC)cc2)cc1 | 64.2% | -66.1% (active) | -6.4% (active) | -33.8% (active) | 16.3% |  | 48.6% | 
27 | Cn1cc(-c2nn3cc(-c4ccncc4)nc3s2)c2cc(F)ccc21 | 41.4% | 83.2% | 68.9% | 18.2% | 45.7% | 91.4% | 81.8% | 
28 | Cc1ccc(C(=O)Nc2ccc(CNCCN3CCNCC3)c(C(F)(F)F)c2)cc1C#Cc1cnc2cccnn12 | 3.12% (active) | -76.2% (active) | -11.1% (active) | -82.9% (active) | -58.5% (active) | 3.91% (active) | -45.6% (active) | 
29 | C[C@H]1OCC2(CCN(c3cnc(C(=O)Nc4cc(F)cc5cccnc45)cn3)CC2)[C@H]1N | 35.3% | 79.7% | 4.8% (active) | 1.15% (active) | 13.9% | 78.3% | 82.5% | 
30 | CCOC(=O)c1c(NC(=O)c2cccc(C(F)(F)F)c2)sc2c3c(ccc12)OCN(C)C3 | -38.2% (active) | -55.5% (active) | -76.5% (active) | -81.9% (active) | -89.4% (active) | -88.9% (active) | -11.3% (active) | 
31 | CCC(=C(c1ccc(OCCN(C)C)cc1)c1ccc(OCCN(C)C)cc1)c1ccc(Cl)cc1 | -56% (active) | -88.6% (active) | -72.4% (active) | -72.8% (active) | -67.7% (active) | -72.4% (active) | -49.1% (active) | 
32 | O=S(=O)(Oc1ccc(-c2cn3ccoc3n2)cc1)C1CCCCC1 | 95.7% | 98.6% | 103% | 87% | 89.3% | 113% | 103% | 
33 | COc1ccc(OC)c(CCn2cncc2-c2c[nH]c3ccc(Cl)cc23)c1 | 20.1% | 12.8% | 43.4% | 21.6% | 34.5% | 72.4% | 40.6% | 
34 | COc1cc(/C=C2/C(=O)Nc3ccc(Cl)cc32)ccc1OCc1ccc(Cl)cc1 | 80.5% | 91.3% | 59.7% | 49% | 47.9% | 107% | 100% | 
